# PubChem BioAssay (EPA / NIEHS)
# Results filed as inconclusive are left out. The source made the active and inactive calls. The calls were made as follows, unless noted: active = hit-call score of the fitted dose curve at least 0.9, where 1 is the maximum; inactive = score below 0.9.
# How the values were obtained:
# [1] = biological target: Glucocorticoid receptor (Homo sapiens) (UniProt P04150); assay: ATG_GR_TRANS: Attagene TRANS-FACTORIAL HepG2 Assay for human Glucocorticoid Receptor (GR) (AID 2282978; active = hit-call score of the fitted dose curve at least 0.9, where 1 is the maximum;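 also: activators score as hits since higher reporter transcript over DMSO is fitted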); settings: HepG2 Attagene TRANS GR reporter, mRNA transcription
# How it was run: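 Fluorescent capillary-electrophoresis quantitation of reporter mRNA is the readout, taken 24 h after dosing human HepG2 cells carrying transiently transfected GAL4-UAS reporter units activated by chimeric NR-GAL4 fusions; activity scored as induction over DMSO.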
# [2] = biological target: Bile acid receptor (Homo sapiens) (UniProt Q96RI1); assay: ATG_FXR_TRANS: Attagene TRANS-FACTORIAL HepG2 Assay for Farnesoid X Receptor (FXR) (AID 2282979; active = hit-call score of the fitted dose curve at least 0.9, where 1 is the maximum;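 also: hits raise reporter mRNA above DMSO so AC50 marks FXR activation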); settings: HepG2 Attagene TRANS FXR-GAL4 reporter transcription
# How it was run: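 Transient transfection of HepG2 with multiplexed GAL4-UAS reporter units; exogenous FXR-GAL4 chimera. Dose 24 h → TriZol RNA → oligo(dT) RT → PCR, 6-FAM primer extension, HpaI cut → CE. Gain vs DMSO.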
# [3] = biological target: Oxysterols receptor LXR-alpha (Homo sapiens) (UniProt Q13133); assay: ATG_LXRa_TRANS: Attagene TRANS-FACTORIAL HepG2 Assay for human Liver X Receptor alpha (LXRa) (AID 2282980; active = hit-call score of the fitted dose curve at least 0.9, where 1 is the maximum); settings: HepG2 Attagene TRANS reporter, LXRa transactivation
# How it was run: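 Transfect HepG2 with GAL4-UAS multiplex reporter constructs (TRANS format, chimeric receptor-GAL4); treat 24 h; extract RNA, reverse-transcribe, PCR-amplify, FAM-label, HpaI-digest; resolve fragments by capillary electrophoresis. Upward response vs DMSO.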
# [4] = biological target: Oxysterols receptor LXR-beta (Homo sapiens) (UniProt P55055); assay: ATG_LXRb_TRANS: Attagene TRANS-FACTORIAL HepG2 Assay for human Liver X Receptor beta (LXRb) (AID 2282981; active = hit-call score of the fitted dose curve at least 0.9, where 1 is the maximum); settings: HepG2 Attagene TRANS GAL4-LXRb reporter, mRNA
# How it was run: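 Liver-derived HepG2 cells transfected with Gal4-responsive reporters were dosed for 24 h. Activation was scored as rise in reporter mRNA, by RT-PCR and capillary electrophoresis, above DMSO baseline.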
# [5] = biological target: Hepatocyte nuclear factor 4-alpha (Homo sapiens) (UniProt P41235); assay: ATG_HNF4a_TRANS: Attagene TRANS-FACTORIAL HepG2 Assay for human Hepatocyte Nuclear Factor 4 alpha (HNF4a) (AID 2282982; active = hit-call score of the fitted dose curve at least 0.9, where 1 is the maximum); settings: HepG2 HNF4a transactivation reporter, mRNA readout
# How it was run: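 Using HepG2 liver cells transfected with GAL4-UAS reporter units, chemical-induced mRNA increases were assessed after 24 hours. Fluorescent RT-PCR fragments were separated by capillary electrophoresis and compared with DMSO negative controls.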
# [6] = ATG_M_06_TRANS: Attagene TRANS-FACTORIAL HepG2 Assay for M06 Transcription Factor (Internal Marker) (AID 2282983; active = hit-call score of the fitted dose curve at least 0.9, where 1 is the maximum); settings: HepG2 Attagene TRANS M06 internal marker reporter
# How it was run: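 Background control endpoint: reporter mRNA from transiently transfected HepG2 after 24 h dosing, detected by RT-PCR with capillary electrophoresis fluorescence. Analysed for gain versus DMSO.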
# [7] = ATG_M_32_TRANS: Attagene TRANS-FACTORIAL HepG2 Assay for M32 Transcription Factor (Internal Marker) (AID 2282984; active = hit-call score of the fitted dose curve at least 0.9, where 1 is the maximum); settings: HepG2 Attagene TRANS M32 internal marker reporter
# How it was run: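 Fluorescence-detected mRNA induction, HepG2 liver cells, 24 h after dosing. Multiple GAL4-UAS reporter units introduced by transient transfection; background-control endpoint analysed for gain of signal against DMSO.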
# [8] = biological target: Transcriptional activator Myb (Homo sapiens) (UniProt P10242); assay: ATG_Myb_CIS: Attagene CIS-FACTORIAL HepG2 Assay for human Myeloblastosis (Myb) Proto-Oncogene Transcription Factor (AID 2282986); settings: HepG2 Attagene CIS-FACTORIAL Myb reporter transcription; actives raise or lower the signal
# How it was run: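 Reporter transcript levels, quantified by fluorescent RT-PCR and capillary electrophoresis, serve as the read-out. Transfected HepG2 cells carrying cis-promoter reporter units are dosed for 24 hours, and curves are fitted bidirectionally against DMSO controls.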
# [9] = biological target: Nuclear respiratory factor 1 (Homo sapiens) (UniProt Q16656); assay: ATG_NRF1_CIS: Attagene CIS-FACTORIAL HepG2 Assay for human Nuclear Respiratory Factor 1 (NRF1) Orphan Gene (AID 2282987); settings: HepG2 NRF1 cis-element reporter, Attagene multiplex; actives raise or lower the signal
# How it was run: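 Multiplexed cis-reporter assay, HepG2 cells, 24 h treatment. Total RNA → oligo(dT) RT → PCR with reporter-specific primers → 6-FAM primer extension → HpaI cut → CE. Bidirectional fit vs DMSO.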
# [10] = ATG_NFI_CIS: Attagene CIS-FACTORIAL HepG2 Assay for human Nuclear Factor I (NFI) (AID 2282989); settings: HepG2 cis-regulatory reporter, NFI response element transcription; actives raise or lower the signal
# How it was run: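 HepG2 cells transiently transfected with cis-element-driven multiplexed reporter transcription units, dosed for 24 h. Reporter mRNA quantified by RT-PCR, fluorescent labelling, HpaI digestion and capillary electrophoresis; bidirectional fit versus DMSO baseline.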
# [11] = biological target: Myc proto-oncogene protein (Homo sapiens) (UniProt P01106); assay: ATG_Myc_CIS: Attagene CIS-FACTORIAL HepG2 Assay for human Myelocytomatosis (Myc) Proto-Oncogene Transcription Factor (AID 2282990); settings: HepG2, Attagene cis-reporter transcription factor activity; actives raise or lower the signal
# How it was run: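 Multiplexed cis-reporter transcription in HepG2 cells after 24 h chemical treatment. Reporter mRNA measured by RT-PCR and capillary electrophoresis fluorescence; activity fitted bidirectionally against DMSO control.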
# [12] = ATG_NRF2_ARE_CIS: Attagene CIS-FACTORIAL HepG2 Assay for human Nuclear Factor Erythroid 2 Related Factor 2 (NFR2) response to Antioxidant Response Elements (ARE) (AID 2282992); settings: HepG2 Attagene ARE/NRF2 reporter, transcription factor activity; actives raise or lower the signal
# How it was run: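 Using transiently transfected HepG2 cells exposed for 24 h, reporter mRNA levels were determined by RT-PCR with fluorescent primer extension and capillary electrophoresis, analysed for gain or loss of signal against DMSO.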
# [13] = ATG_Oct_MLP_CIS: Attagene CIS-FACTORIAL HepG2 Assay for human Octamer-Binding Transcription Factor (Oct) (AID 2282993); settings: HepG2 Attagene cis-factorial Oct reporter, mRNA; actives raise or lower the signal
# How it was run: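 HepG2 cells transiently transfected with cis-promoter-driven multiplexed reporter transcription units, dosed for 24 h. Reporter mRNA quantified by RT-PCR, fluorescent labelling, HpaI digestion and capillary electrophoresis; bidirectional fits versus DMSO baseline.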
# [14] = biological target: Cellular tumor antigen p53 (Homo sapiens) (UniProt P04637); assay: ATG_p53_CIS: Attagene CIS-FACTORIAL HepG2 Assay for human p53 Transcription Factor (AID 2282994); settings: HepG2 p53 cis-element reporter, Attagene mRNA; actives raise or lower the signal
# How it was run: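 In HepG2 cells, reporter transcription units under cis-regulatory promoters were transiently introduced. Following 24 h treatment, RNA was processed to labelled, digested cDNA fragments read by capillary electrophoresis; fitting was bidirectional versus DMSO.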
# [15] = ATG_NF_kB_CIS: Attagene CIS-FACTORIAL HepG2 Assay for human Nuclear Factor Kappa B (NF-kB) (AID 2282991); settings: HepG2 Attagene cis-factorial NF-kB reporter mRNA; actives raise or lower the signal
# How it was run: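 Transient MRTU transfection of human HepG2 liver cells → 24 h chemical exposure → total RNA, oligo(dT) RT → PCR, 6-FAM primer extension, HpaI digest 2 h 37 C → CE fragment analysis. Bidirectional fitting, DMSO negative control.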
# [16] = biological target: Nuclear receptor subfamily 4 group A member 2 (Homo sapiens) (UniProt P43354); assay: ATG_NURR1_TRANS: Attagene TRANS-FACTORIAL HepG2 Assay for human Nuclear Receptor Related Protein 1 (NURR1) (AID 2282985; active = hit-call score of the fitted dose curve at least 0.9, where 1 is the maximum); settings: HepG2 Attagene TRANS reporter, mRNA readout
# How it was run: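 Chimeric NR-Gal4 proteins were expressed in human HepG2 cells bearing GAL4-UAS reporter units, and induced reporter mRNA was quantified 24 h post-dosing by RT-PCR and capillary electrophoresis.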
# [17] = BSK_3C_TissueFactor: BioMAP Diversity Plus: 3C Assay for Tissue Factor Biomarker Activity (AID 2282997); settings: BioMAP 3C HUVEC, tissue factor biomarker readout; actives raise or lower the signal
# How it was run: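 After a 24 h chemical exposure of primary human umbilical vein endothelial cells, Tissue Factor levels were quantified by ELISA.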
# [18] = BSK_3C_uPAR: BioMAP Diversity Plus: 3C Assay for Urokinase-type plasminogen activator receptor (uPAR) Biomarker Activity (AID 2282998); settings: BioMAP 3C HUVEC, uPAR biomarker ELISA; actives raise or lower the signal
# How it was run: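 Human umbilical vein endothelial primary cells were exposed to test chemical for 24 h. Cell-surface uPAR was then quantified by ELISA, and responses were fitted bidirectionally against DMSO as negative control and baseline.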
# [19] = BSK_3C_VCAM1: BioMAP Diversity Plus: 3C Assay for Vascular cell adhesion molecule 1 (VCAM1) Biomarker Activity (AID 2282999); settings: BioMAP 3C HUVEC, VCAM1 ELISA, cytokine-stimulated; actives raise or lower the signal
# How it was run: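 Vascular primary endothelium (human umbilical vein) was exposed to chemicals and assayed 24 h later. VCAM-1 levels came from ELISA, with DMSO serving as baseline for bidirectional fitting.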
# [20] = BSK_4H_Eotaxin3: BioMAP Diversity Plus: 4H Assay for Eotaxin 3 Biomarker Activity (AID 2283000); settings: primary human endothelial cells (HUVEC); actives raise or lower the signal;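 also: CCL26 protein level quantified by ELISA in parallel with SRB cytotoxicity check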
# How it was run: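 Chemicals were added to human umbilical vein endothelium cultures, and Eotaxin-3 was quantified by ELISA at 24 h. Values were derived by bidirectional fitting with DMSO serving as negative control and activity baseline.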
# Chain of Oxysterols receptor LXR-beta (Homo sapiens) (P55055 whole entry, looked up, the tested form may be a part): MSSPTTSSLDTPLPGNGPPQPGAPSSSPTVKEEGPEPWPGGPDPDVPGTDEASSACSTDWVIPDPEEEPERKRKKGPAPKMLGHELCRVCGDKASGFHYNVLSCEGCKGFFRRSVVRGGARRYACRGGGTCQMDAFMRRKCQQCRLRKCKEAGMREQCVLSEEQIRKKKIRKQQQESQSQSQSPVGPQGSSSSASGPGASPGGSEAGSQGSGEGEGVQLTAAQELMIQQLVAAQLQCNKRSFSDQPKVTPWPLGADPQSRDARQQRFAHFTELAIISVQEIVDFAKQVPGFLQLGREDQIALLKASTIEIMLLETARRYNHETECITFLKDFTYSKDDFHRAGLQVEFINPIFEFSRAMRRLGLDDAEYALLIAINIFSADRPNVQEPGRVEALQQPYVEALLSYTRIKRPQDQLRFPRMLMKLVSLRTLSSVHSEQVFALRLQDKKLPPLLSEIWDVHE
# Chain of Glucocorticoid receptor (Homo sapiens) (P04150 whole entry, looked up, the tested form may be a part): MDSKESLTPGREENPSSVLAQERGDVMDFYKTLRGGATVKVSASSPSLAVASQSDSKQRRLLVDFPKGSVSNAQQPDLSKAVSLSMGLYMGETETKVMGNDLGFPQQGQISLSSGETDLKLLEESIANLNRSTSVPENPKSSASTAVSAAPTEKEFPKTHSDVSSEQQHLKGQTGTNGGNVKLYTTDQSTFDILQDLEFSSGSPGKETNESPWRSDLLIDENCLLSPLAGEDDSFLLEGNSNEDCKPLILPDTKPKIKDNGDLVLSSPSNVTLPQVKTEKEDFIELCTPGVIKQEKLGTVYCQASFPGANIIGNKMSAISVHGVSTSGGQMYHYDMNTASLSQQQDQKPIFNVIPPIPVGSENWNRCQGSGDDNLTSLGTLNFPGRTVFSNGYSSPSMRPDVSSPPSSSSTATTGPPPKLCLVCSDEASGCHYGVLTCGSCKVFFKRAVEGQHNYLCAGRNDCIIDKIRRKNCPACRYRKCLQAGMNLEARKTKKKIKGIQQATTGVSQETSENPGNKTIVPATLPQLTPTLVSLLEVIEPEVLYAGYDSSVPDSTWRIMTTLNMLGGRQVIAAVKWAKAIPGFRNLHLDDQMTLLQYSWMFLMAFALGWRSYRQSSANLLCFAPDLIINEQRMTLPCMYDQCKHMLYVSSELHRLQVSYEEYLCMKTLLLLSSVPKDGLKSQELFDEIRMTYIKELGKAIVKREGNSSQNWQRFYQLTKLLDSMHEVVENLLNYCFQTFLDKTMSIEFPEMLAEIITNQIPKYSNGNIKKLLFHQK
# Chain of Oxysterols receptor LXR-alpha (Homo sapiens) (Q13133 whole entry, looked up, the tested form may be a part): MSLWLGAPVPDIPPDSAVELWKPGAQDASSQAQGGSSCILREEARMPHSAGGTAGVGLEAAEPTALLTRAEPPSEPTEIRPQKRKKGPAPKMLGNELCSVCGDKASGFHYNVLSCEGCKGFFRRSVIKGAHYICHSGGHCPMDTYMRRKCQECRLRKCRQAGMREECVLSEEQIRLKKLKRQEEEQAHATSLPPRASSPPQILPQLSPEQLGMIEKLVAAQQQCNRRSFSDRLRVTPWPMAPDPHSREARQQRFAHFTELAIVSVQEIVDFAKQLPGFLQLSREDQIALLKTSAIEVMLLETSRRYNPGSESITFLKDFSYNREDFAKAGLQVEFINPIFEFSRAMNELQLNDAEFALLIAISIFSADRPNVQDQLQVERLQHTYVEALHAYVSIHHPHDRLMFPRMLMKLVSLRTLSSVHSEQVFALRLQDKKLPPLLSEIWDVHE
# Chain of Nuclear receptor subfamily 4 group A member 2 (Homo sapiens) (P43354 whole entry, looked up, the tested form may be a part): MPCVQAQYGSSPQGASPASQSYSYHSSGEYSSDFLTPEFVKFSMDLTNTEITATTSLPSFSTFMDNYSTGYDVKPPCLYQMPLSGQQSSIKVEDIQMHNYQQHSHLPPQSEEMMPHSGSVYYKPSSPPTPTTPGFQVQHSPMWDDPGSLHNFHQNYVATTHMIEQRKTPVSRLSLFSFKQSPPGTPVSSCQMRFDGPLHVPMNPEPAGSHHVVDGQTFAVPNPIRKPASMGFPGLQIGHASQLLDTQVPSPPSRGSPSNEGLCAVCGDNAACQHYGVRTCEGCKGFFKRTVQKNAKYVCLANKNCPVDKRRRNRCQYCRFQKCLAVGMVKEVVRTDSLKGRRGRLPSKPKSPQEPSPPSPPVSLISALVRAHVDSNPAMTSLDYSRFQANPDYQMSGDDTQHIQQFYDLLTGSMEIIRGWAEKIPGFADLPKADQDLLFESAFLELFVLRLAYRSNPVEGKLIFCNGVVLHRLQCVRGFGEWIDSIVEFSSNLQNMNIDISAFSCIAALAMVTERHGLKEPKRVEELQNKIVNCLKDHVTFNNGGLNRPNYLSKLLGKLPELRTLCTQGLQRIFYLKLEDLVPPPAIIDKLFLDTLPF
# Chain of Nuclear respiratory factor 1 (Homo sapiens) (Q16656 whole entry, looked up): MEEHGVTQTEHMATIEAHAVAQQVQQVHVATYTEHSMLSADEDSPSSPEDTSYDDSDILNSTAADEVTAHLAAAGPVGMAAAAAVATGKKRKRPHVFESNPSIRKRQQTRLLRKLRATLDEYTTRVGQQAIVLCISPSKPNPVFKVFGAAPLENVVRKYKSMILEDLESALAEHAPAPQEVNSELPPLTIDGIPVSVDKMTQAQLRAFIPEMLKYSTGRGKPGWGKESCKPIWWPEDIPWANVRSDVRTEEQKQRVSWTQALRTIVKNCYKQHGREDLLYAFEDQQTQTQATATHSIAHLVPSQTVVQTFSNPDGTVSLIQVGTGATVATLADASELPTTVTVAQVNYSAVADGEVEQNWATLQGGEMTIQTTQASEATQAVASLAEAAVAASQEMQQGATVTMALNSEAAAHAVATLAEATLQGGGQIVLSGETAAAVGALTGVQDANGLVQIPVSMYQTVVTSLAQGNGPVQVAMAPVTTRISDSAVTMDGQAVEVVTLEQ
# Chain of Bile acid receptor (Homo sapiens) (Q96RI1 whole entry, looked up, the tested form may be a part): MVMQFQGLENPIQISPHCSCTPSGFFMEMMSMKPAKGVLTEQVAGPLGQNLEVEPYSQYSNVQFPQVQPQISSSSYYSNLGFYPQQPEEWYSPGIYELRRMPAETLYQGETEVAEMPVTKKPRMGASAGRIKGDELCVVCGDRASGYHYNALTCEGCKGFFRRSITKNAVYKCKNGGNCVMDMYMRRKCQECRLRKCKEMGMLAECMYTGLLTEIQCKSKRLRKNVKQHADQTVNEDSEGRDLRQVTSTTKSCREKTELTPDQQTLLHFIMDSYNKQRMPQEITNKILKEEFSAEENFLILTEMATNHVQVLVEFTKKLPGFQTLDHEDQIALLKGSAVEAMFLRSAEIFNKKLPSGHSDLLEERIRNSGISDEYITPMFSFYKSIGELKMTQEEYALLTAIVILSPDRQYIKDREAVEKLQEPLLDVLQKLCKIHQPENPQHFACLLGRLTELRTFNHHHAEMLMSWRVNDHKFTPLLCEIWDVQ
# Chain of Cellular tumor antigen p53 (Homo sapiens) (P04637 whole entry, looked up, the tested form may be a part): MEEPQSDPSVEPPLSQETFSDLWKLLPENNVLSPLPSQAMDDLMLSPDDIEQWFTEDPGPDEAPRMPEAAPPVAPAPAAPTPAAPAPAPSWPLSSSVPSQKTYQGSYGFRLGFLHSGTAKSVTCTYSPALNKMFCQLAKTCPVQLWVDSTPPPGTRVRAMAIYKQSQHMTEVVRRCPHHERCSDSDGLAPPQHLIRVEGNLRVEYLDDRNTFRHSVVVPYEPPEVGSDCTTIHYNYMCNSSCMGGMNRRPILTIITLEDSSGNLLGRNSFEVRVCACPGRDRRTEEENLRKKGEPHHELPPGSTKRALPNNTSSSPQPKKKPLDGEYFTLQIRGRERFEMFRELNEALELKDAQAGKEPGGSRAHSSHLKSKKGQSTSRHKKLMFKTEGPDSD
# Chain of Transcriptional activator Myb (Homo sapiens) (P10242 whole entry, looked up): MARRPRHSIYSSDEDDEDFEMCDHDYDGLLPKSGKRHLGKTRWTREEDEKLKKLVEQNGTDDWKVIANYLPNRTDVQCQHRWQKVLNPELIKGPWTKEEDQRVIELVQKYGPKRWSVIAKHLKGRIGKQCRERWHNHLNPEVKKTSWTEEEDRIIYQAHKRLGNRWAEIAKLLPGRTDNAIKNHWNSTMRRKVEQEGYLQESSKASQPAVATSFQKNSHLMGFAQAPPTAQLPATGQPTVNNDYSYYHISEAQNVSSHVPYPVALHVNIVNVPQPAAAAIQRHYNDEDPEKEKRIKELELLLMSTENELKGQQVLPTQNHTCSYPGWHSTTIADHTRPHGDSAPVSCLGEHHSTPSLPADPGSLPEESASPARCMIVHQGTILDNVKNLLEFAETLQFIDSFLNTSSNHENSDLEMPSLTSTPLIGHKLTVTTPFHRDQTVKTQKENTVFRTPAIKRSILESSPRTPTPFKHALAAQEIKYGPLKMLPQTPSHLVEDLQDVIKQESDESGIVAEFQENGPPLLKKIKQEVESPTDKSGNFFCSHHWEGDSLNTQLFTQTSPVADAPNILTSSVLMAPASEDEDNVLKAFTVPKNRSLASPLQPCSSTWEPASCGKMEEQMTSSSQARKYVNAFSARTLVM
# Chain of Hepatocyte nuclear factor 4-alpha (Homo sapiens) (P41235 whole entry, looked up, the tested form may be a part): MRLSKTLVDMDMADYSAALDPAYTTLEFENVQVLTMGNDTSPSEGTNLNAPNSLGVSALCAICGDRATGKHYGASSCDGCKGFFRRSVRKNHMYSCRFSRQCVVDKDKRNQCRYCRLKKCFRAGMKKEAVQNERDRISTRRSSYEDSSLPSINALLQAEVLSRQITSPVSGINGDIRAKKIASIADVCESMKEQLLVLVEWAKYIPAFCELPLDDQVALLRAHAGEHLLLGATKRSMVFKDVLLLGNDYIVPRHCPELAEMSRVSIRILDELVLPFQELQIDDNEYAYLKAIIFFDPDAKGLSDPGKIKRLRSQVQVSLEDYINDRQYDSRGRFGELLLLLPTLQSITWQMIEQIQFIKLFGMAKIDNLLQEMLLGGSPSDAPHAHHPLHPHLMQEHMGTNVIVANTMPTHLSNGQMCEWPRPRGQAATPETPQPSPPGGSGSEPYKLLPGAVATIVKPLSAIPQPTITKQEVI
compound,measurement,setting,value
CC1=NN(c2cc(S(=O)(=O)O)ccc2Cl)C(=O)C1N=Nc1ccccc1 (stereo not drawn),outcome,[1],inactive
same,outcome,[2],inactive
same,outcome,[3],inactive
same,outcome,[4],inactive
same,outcome,[5],inactive
same,outcome,[6],inactive
same,outcome,[7],inactive
same,outcome,[8],inactive
same,outcome,[9],inactive
same,outcome,[10],inactive
same,outcome,[11],inactive
same,outcome,[12],inactive
same,outcome,[13],inactive
same,outcome,[14],inactive
CC(C)(C)C1CCCCC1=O (stereo not drawn),outcome,[1],inactive
same,outcome,[3],inactive
same,outcome,[4],inactive
same,outcome,[5],inactive
same,outcome,[6],inactive
same,outcome,[7],inactive
same,outcome,[8],inactive
same,outcome,[9],inactive
same,outcome,[10],inactive
same,outcome,[11],inactive
same,outcome,[15],inactive
same,outcome,[12],inactive
same,outcome,[13],inactive
CCCCNc1ccc(NCCCC)c2c1C(=O)c1ccccc1C2=O,outcome,[1],inactive
same,outcome,[2],inactive
same,outcome,[3],inactive
same,outcome,[6],inactive
same,outcome,[7],inactive
same,outcome,[16],inactive
same,outcome,[8],inactive
same,outcome,[10],inactive
same,outcome,[11],inactive
same,outcome,[15],inactive
same,AC50,[12],1.47 µM (active)
same,outcome,[13],inactive
same,outcome,[14],inactive
same,outcome,[17],inactive
same,outcome,[18],inactive
same,outcome,[19],inactive
same,outcome,[20],inactive
C=C[Si](C)(C)O[Si](C)(C)C=C,outcome,[1],inactive
same,outcome,[3],inactive
same,outcome,[4],inactive
same,outcome,[5],inactive
same,outcome,[6],inactive
same,outcome,[7],inactive
same,outcome,[16],inactive
same,outcome,[8],inactive
same,outcome,[9],inactive
same,outcome,[10],inactive
same,outcome,[11],inactive
same,outcome,[15],inactive
same,outcome,[12],inactive
same,outcome,[13],inactive
same,outcome,[14],inactive
Cc1cccc(N(C)C(=S)Oc2ccc3ccccc3c2)c1,outcome,[1],inactive
same,outcome,[2],inactive
same,outcome,[3],inactive
same,outcome,[5],inactive
same,outcome,[6],inactive
same,outcome,[7],inactive
same,AC50,[16],44.1 µM (active)
same,outcome,[8],inactive
same,outcome,[9],inactive
same,outcome,[10],inactive
same,outcome,[11],inactive
same,outcome,[15],inactive
same,AC50,[12],19.8 µM (active)
same,outcome,[14],inactive
CCCCCCCCCCc1ccccc1,outcome,[1],inactive
same,outcome,[2],inactive
same,outcome,[4],inactive
same,outcome,[6],inactive
same,outcome,[7],inactive
same,outcome,[16],inactive
same,outcome,[8],inactive
same,outcome,[9],inactive
same,outcome,[10],inactive
same,outcome,[11],inactive
same,outcome,[15],inactive
same,outcome,[12],inactive
same,AC50,[13],53.6 µM (active)
c1ccc(CCCc2ccncc2)cc1,outcome,[1],inactive
same,outcome,[2],inactive
same,outcome,[4],inactive
same,outcome,[5],inactive
same,outcome,[6],inactive
same,outcome,[7],inactive
same,outcome,[16],inactive
same,outcome,[8],inactive
same,outcome,[10],inactive
same,outcome,[11],inactive
same,outcome,[15],inactive
same,AC50,[12],45.4 µM (active)
same,outcome,[13],inactive
same,outcome,[14],inactive
Cc1ccc(C2OC[C@@H]3OC(c4ccc(C)cc4)O[C@H]([C@H](O)CO)[C@@H]3O2)cc1 (stereo partly drawn),outcome,[1],inactive
same,outcome,[2],inactive
same,outcome,[3],inactive
same,outcome,[4],inactive
same,outcome,[5],inactive
same,outcome,[6],inactive
same,outcome,[7],inactive
same,outcome,[16],inactive
same,outcome,[8],inactive
same,outcome,[9],inactive
same,outcome,[10],inactive
same,outcome,[11],inactive
same,outcome,[15],inactive
same,AC50,[12],100 µM (active)
same,outcome,[13],inactive
same,outcome,[14],inactive
O=P(O)(O)Oc1ccccc1,outcome,[1],inactive
same,outcome,[2],inactive
same,outcome,[4],inactive
same,outcome,[6],inactive
same,outcome,[8],inactive
same,outcome,[9],inactive
same,outcome,[10],inactive
same,outcome,[11],inactive
same,outcome,[15],inactive
same,outcome,[12],inactive
same,outcome,[13],inactive
same,outcome,[14],inactive
